# Measurements reported in PubChem BioAssay AID504720 (Sanford-Burnham Center for Chemical Genomics, 2011).
# Among all 350,000 compounds or so, about 1,100 (0.31%) were called active. Cut-off read from the data, not from the text of the source: active = activation above about 50%; inactive = the rest. Many of the other results were omitted from the sample, so actives are more common in it than they were.
# Target: Endoribonuclease toxin MazF (Escherichia coli (strain K12)) (UniProt P0AE70)
# Experiment: activators of E. coli MazEF toxin-antitoxin RNase, primary screen, biochemical, fluorescence, uHTS (AID 504720)
# Conditions: FAM/BHQ RNA-DNA oligo cleavage fluorescence, 5 h, at 20 µM, hits give high values
# Sequence of Endoribonuclease toxin MazF (Escherichia coli (strain K12)) (P0AE70 whole entry, looked up): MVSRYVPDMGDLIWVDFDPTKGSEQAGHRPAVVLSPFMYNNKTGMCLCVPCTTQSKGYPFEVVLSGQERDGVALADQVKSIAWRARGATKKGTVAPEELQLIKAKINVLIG
row,SMILES,activation
1,CC(C)(C)[C@H]1C=C(C(=O)NCc2ccccc2)O[C@@H](OCc2ccc(CO)cc2)C1,3.75% (inactive)
2,C/C(=N\OC(=O)c1ccccc1)c1c(C)nc2cc(C)ccn12,4.56% (inactive)
3,COc1ccc(OC)c(NC(=O)c2cnn(-c3ccccc3Cl)c2NC(=O)c2ccco2)c1,4.29% (inactive)
4,CCN(CC)S(=O)(=O)c1cc([N+](=O)[O-])ccc1NNC(=O)Nc1ccccc1,3.61% (inactive)
5,CC(C)(C)OC(=O)CNC(=O)c1[nH]cnc1C(=O)N[C@@H](CCCCN)C(=O)OC(C)(C)C,-1.01% (inactive)
6,CCC(=O)Nc1cccc(NC(=O)c2cccnc2)c1,335% (active)
7,CCn1nc(C(=O)NNC(=O)C2CSC3(C)CCC(=O)N23)c2ccccc2c1=O (stereo not drawn),1.5% (inactive)
8,COc1cc(OC)cc(-c2c(C#Cc3ccsc3)c3cc(-c4ccc(OC)cc4F)ccc3n2C)c1,-17.7% (inactive)
9,O=c1oc2ccccc2cc1-c1csc(Nc2ccc(O)cc2)n1,78.3% (active)
10,COc1cc(C(=O)N2CCN(C)CC2)cc(OC)c1OC,4.16% (inactive)
11,Cc1ccsc1CNn1cnnc1SCc1ccccc1F,54.5% (active)
12,Cc1cc(C)cc(Oc2c(C(F)(F)F)oc3cc(OCC(=O)O)ccc3c2=O)c1,2.37% (inactive)
13,COC(C/C=C/C(=O)[C@@H](C)OCc1ccccc1)OC,-1.24% (inactive)
14,O=C(CN1CCN(Cc2ccc(F)cc2Cl)C1=O)NCc1cccs1,2.52% (inactive)
15,CCOCCCNC(=O)C(NC(=O)c1ccccc1O)c1ccccc1 (stereo not drawn),-12.8% (inactive)
16,CC(C(=O)Nc1ccc(O)c(C(=O)O)c1)N1C(=O)/C(=C/c2cccs2)SC1=S (stereo not drawn),3.14% (inactive)
17,CC(=O)NC(C)(C)C1CC=C(C)/C(=N\O)C1 (stereo not drawn),6.07% (inactive)
18,CC(=O)Nc1ccc(C(=O)N(C2=NC(C)CS2)c2ccc(Cl)cc2)cc1 (stereo not drawn),2.92% (inactive)
19,CCOC(=O)c1ccc(NC(=O)c2ccc(NC(=O)C3CCCO3)cc2)cc1 (stereo not drawn),2.03% (inactive)
20,CCCC1(C(=O)OC)NC(c2ccco2)C2C(=O)N(C)C(=O)C21 (stereo not drawn),-13% (inactive)

row,SMILES,activation
1,Cc1ccc(S(=O)(=O)N2CCN(C(=O)CSc3cc(C)ccc3C)CC2)c(C)c1,-11.9% (inactive)
2,NC1=NC(=O)C(Cc2cccc(Cl)c2Cl)S1 (stereo not drawn),-10% (inactive)
3,CN(C)c1ccc(/C=C2\NC(=S)N(Cc3ccccc3)C2=O)cc1,56.4% (active)
4,CC(=O)c1ccc(N2CCN(CC(=O)Nc3ccccc3N3CCOCC3)CC2)cc1,4.75% (inactive)
5,O=c1c2ccccc2nc(/C=C/c2ccc(F)cc2)n1-c1ccccc1O,-12.9% (inactive)
6,CC(C)(C)C1CCC(C(=O)Nc2cccnc2)CC1 (stereo not drawn),5.13% (inactive)
7,Cc1c(C(=O)NCCN(C)C)oc2ccc(S(=O)(=O)N3CCCC3)cc12,111% (active)
8,O=C(CN1CCOCC1)Nc1ccccc1,6.62% (inactive)
9,CC(C)CCNC(=O)c1ccc2c(Cl)c3c(nc2c1)CCC3,0.61% (inactive)
10,O=C(NCc1cccc(Cl)c1)C1=CC=CN2CCS(=O)(=O)N=C12,-3.56% (inactive)
11,CCOC(=O)CSc1nc(C)cc2c1C(=O)OC2,2.74% (inactive)
12,COc1ccc(CCn2c(O)c(C=NC3CC3)c(=O)[nH]c2=O)cc1OC,0.91% (inactive)
13,CC(C)N(C(=O)COC(=O)c1ccccc1C(=O)N1CCN(c2ccc(F)cc2)CC1)C(C)C,5.64% (inactive)
14,NC(CSC(c1ccccc1)(c1ccccc1)c1ccc(-c2ccccc2)cc1)C(=O)O (stereo not drawn),-7.6% (inactive)
15,CN(C)c1ccc(C2N(C)C(=O)c3ccccc3N2C)cc1 (stereo not drawn),-0.422% (inactive)
16,CNC(=O)c1c(NC(NC(=O)c2ccco2)C(=O)c2ccc(Cl)cc2)sc2c1CCCC2 (stereo not drawn),-0.431% (inactive)
17,Cn1c2ccccc2n2c(=O)c(=O)n(CC(=O)c3ccc(F)cc3)nc12,-20.6% (inactive)
18,CCN(CC(=O)NCc1cccs1)C(=O)c1cccc(S(=O)(=O)Nc2ccccc2OC)c1,2.02% (inactive)
19,CCOc1ccc(N2C(=O)/C(=C/c3ccc(C)o3)N(C)C2=S)cc1,53.2% (active)
20,Cc1ccc(S(=O)(=O)N2CCN(C(=O)COC(=O)c3c(C)cc(C)cc3C)CC2)c(C)c1,2.63% (inactive)

row,SMILES,activation
1,CCOc1ccc(S(=O)(=O)Nc2cccc(C(=O)NCC3(N4CCCCC4)CCCCC3)c2)cc1,-1.19% (inactive)
2,CN(CCNC(=O)c1cc2c(-c3ccccc3F)nn(C)c2s1)C1CCCCC1,18.1% (inactive)
3,CCOc1ccc(N(CC(=O)NCCOc2ccccc2OC)S(=O)(=O)c2ccccc2)cc1,-0.33% (inactive)
4,COCCCNc1nc2c(-c3cccc(C)c3)nnn2c2ccc(Cl)cc12,6.31% (inactive)
5,CC(C(=O)NC1CCS(=O)(=O)C1)N1C(=O)/C(=C/c2ccc(Cl)cc2)SC1=S (stereo not drawn),0.406% (inactive)
6,CCc1nc(Nc2ccc3nccnc3c2)c2oc3ccccc3c2n1,92.8% (active)
7,O=C(COC(=O)c1cccc(Cl)c1)NC(=O)NCc1ccccc1,-3.25% (inactive)
8,CCOc1ccccc1N1CCN(C(=O)c2ccc3[nH]c(C)c(C)c3c2)CC1,9.45% (inactive)
9,O=C(Cc1ccccc1)Nc1ccc(NC(=O)c2cccnc2)cc1,-0.44% (inactive)
10,Cc1[nH]c(C)c(S(=O)(=O)N2CCC(C)CC2)c1C(=O)N1CCCC1,1.65% (inactive)
11,Cc1ccc(-c2nn(-c3ccccc3)cc2/C=C2\SC(=S)N(CCCCCC(=O)O)C2=O)o1,3200% (active)
12,Oc1ccc(N2CCN(C(=S)NCc3ccccc3)CC2)cc1,-1.54% (inactive)
13,COc1ccc(NC(=O)CSc2nnc(-c3ccccc3F)n2C2CC2)cc1S(N)(=O)=O,3.2% (inactive)
14,COCCn1c(=NC(=O)c2ccccc2[N+](=O)[O-])sc2cc(S(C)(=O)=O)ccc21,15.4% (inactive)
15,CC(C)(C)N(Cc1ccccc1)C(=O)COC(=O)CCc1c[nH]c2ccccc12,5.36% (inactive)
16,O=c1c2ccccc2nc(/C=C/c2ccco2)n1-c1ccccc1O,-0.876% (inactive)
17,CCN1/C(=C\c2ccc3ccccc3[n+]2CC)Sc2cc(C)ccc21,79.5% (active)
18,O=C(NCCOc1ccccc1)N1[C@H]2CC[C@@H]1C=C(c1ccc(F)cc1OCc1ccccc1)C2,-1.59% (inactive)
